MPTP block: mitochondrial permeability transition pore inhibitors, primary screen, biochemical, isolated mouse mitochondria, absorbance. Ca2+ swelling absorbance, 30 min. inhibition, % at 10 µM. 360,000 tested, 1.4% active. AID 602449, 2012;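 active means inhibition of 50% or more, scaled per plate between neutral and stimulator controls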;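 further: 0% = DMSO wells given calcium and 100% = 1 mM EGTA wells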
SKKanGAS inh: S. pyogenes SKKanGAS growth inhibitors in kanamycin, primary screen, streptokinase expression inhibitor project, SKKanGAS strain, BacTiter-Glo luminescence. 6 h. inhibition, % at 7.5 µM. 300,000 tested, 1.3% active. AID 1662, 2009;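 active means mean replicate score, as percent of positive control median, at least 50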;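 further: strain carries kanamycin resistance gene driven by streptokinase promoter and grows in 40 µg/ml kanamycin; loss of luminescence reflects streptokinase promoter inhibition or plain growth inhibition; 0% = median of DMSO wells and 100% = positive control at its reference dose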
Mdm2-MdmX inh: inhibitors of human Mdm2-MdmX association, primary screen, cell-based, luminescence, split luciferase, SaOS-2, uHTS | Protein Mdm4 (Homo sapiens) + E3 ubiquitin-protein ligase Mdm2 (Homo sapiens), … | SaOS-2 split-luciferase Mdm2/MdmX complementation | inhibition, % at 8 µM | 330,000 tested, 3% active | AID 485346, 2010;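 active means inhibition of at least 50% at 8 µM in the primary screen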
Beta cell apopt: inhibitors of cytokine-induced beta cell apoptosis, primary screen, luminescence | INS-1E cytokine-induced death, ATP luminescence, 48 h; percent of positive-control rescue, neutral wells zero | protection from apoptosis, % (concentration not given with the values) | 300,000 tested, 0.8% active;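 active means Every replicate reaches about 75%, or at least half do and their mean reaches it too, limit read from the data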;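 further: 0% = cytokine-treated negative control wells and 100% = positive control rescue; higher means more ATP so stronger rescue from cytokine killing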
CSC inhib: cancer stem cell viability inhibitors, primary screen, luminescence. 300,000 tested, 1.1% active. cancer stem cell-like cells viability. AID 2717, 2010. inhibition, % at 7.5 µM; in the data active means inhibition above about 75%; tested in HMLE shEcad cells
GRIN3A LBD mod: binders of NR3A ligand-binding domain, primary screen, biophysical, differential scanning fluorimetry, uHTS; Glutamate receptor ionotropic, NMDA 3A (GRIN3A) ligand-binding domain; NR3A LBD differential scanning fluorimetry, Tm shift; 0% = protein alone, 100% = glycine-bound protein; Tm shift relative to glycine control, % at 25 µM; 340,000 tested, 2.5% active; AID 1259313, 2017;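 active means melting temperature shift of at least 10% of the positive control shift, at one fixed dose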
* = called active by the depositor; . = no result given. Hits are enriched below; roughly 6.9% of the tested compounds scored in any of these assays.

SMILES | MPTP block | SKKanGAS inh | Mdm2-MdmX inh | Beta cell apopt | CSC inhib | GRIN3A LBD mod
CC(C)(C)NC(=O)COC(=O)c1ccc(NC(=O)CC#N)cc1 | 0 | -13 | -31 | 0 | -12 | 0
COc1ccc(Br)cc1CN(C)C(=O)c1cnc(C)cn1 | 0 | 0 | 0 | -3 | -8 | 0
O=C(N/N=C/c1ccc(-c2ccc(Cl)c(C(=O)O)c2)o1)c1cc2c(ccc3ccccc32)o1 | 6 | 61* | 13 | -7 | 2 | -8
COc1cccc(-c2nnc(NC(=O)c3cccc(F)c3)o2)c1 | -4 | 87* | 26 | 8 | 34 | -4
Cc1ccc(NC(=S)NCc2ccc(F)cc2)cc1 | 18 | -13 | 21 | . | -18 | -5
CCCCCCC1CC(=O)NC(=O)N1 (configuration not stated) | 1 | 30 | 2 | -11 | -7 | 14*
O=C(CSc1nnnn1C1CC1)Nc1ccc(S(=O)(=O)N2CCOCC2)cc1 | 1 | . | -12 | -6 | . | 0
Cc1ccc(S(=O)(=O)/N=C2\C=C(Nc3cccc(C(=O)O)c3)C(=O)c3ccccc32)cc1 | 13 | 87* | -4 | 21 | . | 0
COc1ccc(C(=O)NNC(=S)NC(=O)c2cccs2)cc1 | 1 | 89* | 28 | 11 | . | -2
N#CC1=C(N)Oc2cc(N)ccc2C1c1cccc(Br)c1 (configuration not stated) | 1 | 5 | 42 | 3 | 82* | 3
COC(=O)c1ccc2c(=O)n(-c3ccccc3)c(SCN3C(=O)c4ccccc4C3=O)nc2c1 | -1 | 8 | 4 | 106* | -5 | 0
CC#CC(=O)N1CCC(n2nccc2NC(=O)CCc2ccccc2)CC1 | -1 | . | . | . | . | .
Brc1ccc(-c2csc(Nc3nc(-c4ccc(Br)cc4)cs3)n2)cc1 | 0 | 27 | 46 | -4 | 43 | 32*
Cc1c(OCC(=O)N2CCC(C(=O)NCCCC(=O)O)CC2)ccc2c1oc(=O)c1ccccc12 | -1 | -1 | -9 | -4 | -10 | 1
O=C(COc1ccccc1)NNC(=S)NC(=O)c1ccc(Cl)cc1Cl | . | 77* | 15 | -2 | -3 | -10
COc1ccc2nc(NC(=S)N(C)C)sc2c1 | 1 | 16 | -176 | 17 | -5 | 24*
O=C(O)c1cccc(-c2ccc(/C=N/Nc3ccc([N+](=O)[O-])cc3)o2)c1 | 9 | 8 | 1 | -1 | -2 | 12*
O=C(O)c1ccccc1NC(=O)C(c1ccccc1)c1ccccc1 | 2 | 6 | -23 | . | 6 | -3
Cc1cccc(C(=O)OCC(=O)c2ccc(CC(=O)N3CCOCC3)s2)c1C | 0 | . | 4 | . | . | -2
O=C(c1ccc(Cl)c(Cl)c1)N1CCC(=O)N([C@H](COCc2ccccc2)Cc2ccccc2)CC1 | -1 | . | . | . | . | .
Oc1ccccc1-c1nc(NC2CCCC2)c2ccccc2n1 | -1 | 24 | 25 | 10 | 26 | 19*
O=C(CSCc1cccc(Br)c1)N/N=C/c1ccc2c(c1)OCO2 | 5 | 9 | 29 | -1 | 100* | -14
Cc1cc(C)c(S(=O)(=O)Oc2ccccc2[N+](=O)[O-])c(C)c1 | 0 | . | . | . | . | 3
Cc1nnc(SCC2=C(C(=O)O)N3C(=O)C(NC(=O)Cn4cnnn4)C3SC2)s1 (configuration not stated) | 3 | 106* | -4 | . | -9 | -1
O=C(CSc1ccc(-c2nc3ccccc3[nH]2)cn1)Nc1ccc2c(c1)OCCO2 | 1 | -3 | -24 | 19 | -3 | 29*
COC(=O)CNC(c1ccccc1)c1cc(Br)ccc1NS(=O)(=O)c1ccc(C)cc1 (configuration not stated) | 4 | -7 | 20 | -3 | 3 | 16*
CCOC(=O)c1c(-c2cccs2)csc1NC(=O)CN1CCOCC1 | -1 | -15 | 9 | 10 | 19 | 23*
CN(C)c1ccc(S(=O)(=O)N2CCCCC2)cc1NC(=O)C1=COCCO1 | 0 | -2 | 1 | 3 | 6 | -1
CCCCSc1ccc2nc(-c3ccc(C#N)cc3)cn2c1 | 9 | 54* | -30 | 7 | 23 | -2
